Screening data from PubChem BioAssay.
JMJD2A Tudor inh = inhibitors of human JMJD2A Tudor domain | O75164 | AlphaScreen JMJD2A-Tudor / H3K4me3 peptide binding | Potency, µM (series often up to 114 µM), for inactives: at the highest dose activity change, negative = inhibition, actives largely listed as inhibitors | actives 4.4% (n = 390,000) | AID 504339; also: % is scaled to controls: 0 for no effect and ±100 for the full control effect; nearly all actives have a fitted effect of over 50% in size
HP1b chromo inh = blocks HP1-beta chromodomain binding to methylated histone tails; Potency, µM (highest dose often 114 µM), inactives show at the top dose activity change, negative = inhibition, usual class: inhibitors; AID 540317; actives 0.56% (n = 390,000); P83916; AlphaScreen HP1-beta / biotin-H3K9me3 peptide binding; also: nearly all actives have a fitted effect of over 70% in size
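Compound inhibition of the preformed complex between 50 nM HP1-beta and 50 nM biotinylated H3K9me3 peptide was read by AlphaScreen. Buffer was PBS pH 7.4 with 0.01% Tween-20. Incubations ran 30 min at room temperature, with 10 ug/mL donor/acceptor beads.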
BAZ2B inh = inhibitors of human BAZ2B bromodomain. Potency, µM (series often up to 114 µM), for the others: at the top dose activity change, negative = inhibition, hits mostly inhibitors. AlphaScreen BAZ2B-H3K14Ac peptide displacement. actives 4.4% (n = 360,000); also: % is scaled to controls: 0 for no effect and ±100 for the full control effect; nearly all actives have a fitted effect of over 60% in size
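AlphaScreen luminescence quantifies BAZ2B engagement of H3K14Ac peptide; the protein and biotinylated peptide are both at 50 nM final, buffer PBS pH 7.4 with 0.01% Tween-20, all steps at room temperature.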
L3MBTL1 block = L3MBTL1 (human) inhibition | Q9Y468 | AlphaScreen L3MBTL1–H3K9me1 peptide binding | Potency, µM (highest dose often 57.1 µM), for the others: top-dose activity, negative = inhibition, usual class: inhibitors | actives 0.66% (n = 230,000) | AID 485360; also: % is scaled to controls: 0 for no effect and ±100 for the full control effect; nearly all actives have a fitted effect of over 60% in size
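Displacement of a biotinylated histone H3(1-15) peptide monomethylated at Lys9 (75 nM) from L3MBTL1 (50 nM) was measured by AlphaScreen after a 30 min room-temperature compound incubation; cefsulodin titration served as intraplate control.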
G9a inh = blocks human histone lysine methyltransferase G9a | actives 8.8% (n = 350,000) | Q96KQ7 | Potency, µM (doses to about 102 µM), for the others: top-dose activity, negative = inhibition, hits mostly inhibitors | G9a H3K9 monomethylation, AlphaScreen, 2 h; also: % is scaled to controls: 0 for no effect and ±100 for the full control effect; nearly all actives have a fitted effect of over 75% in size
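Signal arises when biotinylated H3K9 peptide, once monomethylated, bridges streptavidin donor and antibody-captured acceptor beads. Enzyme at 20 nM was preincubated 15 min with test compounds; peptide 500 nM and SAM 20 uM then reacted for 2 h.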
An asterisk follows results filed as active; [ ] = another dose, or the depositor's remark. This is a sample that favours compounds with a hit; in the whole collection about 11% have one here. Calls follow the shape of the dose curve; as a rule, active = well fitted inhibition curve with a large enough effect; inconclusive = small, poorly fitted or top-dose-only effect; inactive = no such curve, though single readings can be large or run the other way. Potency is read from the fitted curve at half-maximal effect.

COC(=O)CSCc1nc(-c2ccc(C(=O)OC)cc2)oc1C was read as JMJD2A Tudor inh 4%, HP1b chromo inh 41%, BAZ2B inh 0% and G9a inh 27%[59 µM].
For Cc1cc(Br)ccc1NCc1ccccn1 the results were JMJD2A Tudor inh 3.2µM*, HP1b chromo inh 16µM*, BAZ2B inh 16µM*, L3MBTL1 block 5% and G9a inh inconclusive.
For O=C(Nc1cccc(C(=O)OCc2cc(=O)n3c4c(sc3n2)CCCC4)c1)c1cccc(F)c1 the results were JMJD2A Tudor inh 6%, HP1b chromo inh 28%, BAZ2B inh -10% and G9a inh 1%[12.7 µM].
O=[N+]([O-])c1ccccc1/C=C/C=N/n1c(-c2cc(-c3ccccc3)n[nH]2)n[nH]c1=S was read as JMJD2A Tudor inh 50µM*, HP1b chromo inh 1%, BAZ2B inh -32% and L3MBTL1 block inconclusive.
Screening CCSc1nnc(-c2ccc(S(=O)(=O)N3CCOCC3)cc2)n1CC1CCCO1 (stereo not given) returned JMJD2A Tudor inh -10%, HP1b chromo inh 4%, BAZ2B inh 9%, L3MBTL1 block 4% and G9a inh -20%[59 µM].
For O=C1/C(=C\c2cccs2)N=C(c2cccs2)N1Nc1ccccc1 the results were JMJD2A Tudor inh inconclusive, HP1b chromo inh -17%, BAZ2B inh inconclusive and G9a inh 40µM*.
Screening Cn1ncc(Br)c1C(=O)NC(=S)N1CCN(c2ccccn2)CC1 returned JMJD2A Tudor inh -13%, HP1b chromo inh 35%, BAZ2B inh -9%, L3MBTL1 block -7% and G9a inh inconclusive.
Screening COCCn1c(=O)c(-c2ccc(F)cc2)nc2cncnc21 returned G9a inh 0%[12.7 µM].
CCCCOc1ccc(C(=O)CCN2CCCCC2)cc1 was read as JMJD2A Tudor inh -8%, HP1b chromo inh 84%, BAZ2B inh -23%, L3MBTL1 block 3% and G9a inh 10µM*.
Screening C=CCc1ccccc1OCCSc1nc(-c2ccccc2F)nc2cc(=O)[nH]n12 returned JMJD2A Tudor inh inconclusive, HP1b chromo inh 3%, BAZ2B inh inconclusive and G9a inh 4%[59 µM].
Screening COC(=O)C(C)Oc1ccc2c(c1)O/C(=C\c1ccco1)C2=O (stereo not given) returned JMJD2A Tudor inh 50µM*, HP1b chromo inh -9%, BAZ2B inh inconclusive and G9a inh 11µM*.
`COC(=O)C1=C(C)N(Cc2cccnc2)C(=O)/C1=C\c1cccs1` gave BAZ2B inh 28µM* and L3MBTL1 block inconclusive.
Screening CC(=O)OCCn1c(C)[n+](CCOC(C)=O)c2cc(Cl)c(Cl)cc21 returned JMJD2A Tudor inh -9%, HP1b chromo inh 15%, BAZ2B inh -1% and G9a inh 50µM*.
Screening O=C(CSc1nc2c(cnn2-c2ccc(F)cc2)c(=O)[nH]1)N1CCOCC1 returned JMJD2A Tudor inh -12%, HP1b chromo inh 20%, BAZ2B inh 9%, L3MBTL1 block 11% and G9a inh 79µM*.
For Cc1ccc(S(=O)(=O)c2nc(S(C)(=O)=O)sc2N2CCCCCC2)cc1 the results were JMJD2A Tudor inh inconclusive, HP1b chromo inh 36% and BAZ2B inh -34%.
`O=C(C1CC(=O)N(c2ccccc2)C1)N1CCN(c2ccccc2)CC1` (stereo not given) gave JMJD2A Tudor inh -18%, HP1b chromo inh 9%, BAZ2B inh -10% and G9a inh 9%.
CCCc1nnc(NS(=O)(=O)c2ccc(OC)cc2)s1 was read as JMJD2A Tudor inh -9%, HP1b chromo inh 15%, BAZ2B inh -22%, L3MBTL1 block 4% and G9a inh 45µM*.
For CCOc1ccc(/C=N/NC(=O)c2ccoc2C)cc1OC the results were JMJD2A Tudor inh -19%, HP1b chromo inh -8%, BAZ2B inh 1% and G9a inh 1%.
`COc1ccc(N(CC(=O)N/N=C/c2ccco2)S(=O)(=O)c2ccccc2)cc1` gave JMJD2A Tudor inh inconclusive, HP1b chromo inh inconclusive, BAZ2B inh inconclusive, L3MBTL1 block inconclusive and G9a inh 50µM*.
`CS(=O)(=O)c1ccc(C(=O)Nc2ccc(N3CCOCC3)cc2)c(Cl)c1` gave JMJD2A Tudor inh -13%, HP1b chromo inh 60%, BAZ2B inh -13%, L3MBTL1 block 3% and G9a inh -7%.
Screening CCOc1cc(C2c3c(-c4cc(C)ccc4O)n[nH]c3C(=O)N2CCCOC(C)C)ccc1O (stereo not given) returned JMJD2A Tudor inh inconclusive, HP1b chromo inh 14%, BAZ2B inh inconclusive and G9a inh -23%[59 µM].
Screening O=C(c1cccc(F)c1)N1CCCC(C(=O)N2CCCCC2)C1 (stereo not given) returned JMJD2A Tudor inh -22%, HP1b chromo inh 18%, BAZ2B inh 14% and G9a inh 49%.
COCCCNC(=O)CCSc1ccc(Cl)cc1 was read as JMJD2A Tudor inh -7%, HP1b chromo inh 20%, BAZ2B inh 28%, L3MBTL1 block 3% and G9a inh 21%.
COc1ccc(-n2c(=S)[nH]c3sc4c(c3c2=O)CCN(C)C4)cc1 was read as BAZ2B inh -25% and G9a inh 14µM*.
`COC(=O)CC(=O)CSc1nc2cc(C(=O)NCC(C)C)ccc2c(=O)n1CCc1ccccc1` gave JMJD2A Tudor inh -1%, HP1b chromo inh 48%, BAZ2B inh 1% and G9a inh 22%[59 µM].
`N#Cc1ccc(CN2CC3(CCN(C(=O)c4csnn4)CC3)C2)cc1` gave G9a inh 10%[12.7 µM].
`Cc1c(C(=O)OC(C)C(=O)N(C)Cc2ccccc2)oc2ccccc12` (stereo not given) gave JMJD2A Tudor inh -3%, HP1b chromo inh 56% and L3MBTL1 block 10%.
Fc1ccc(Nc2ncnc3ccc(-c4ccoc4)cc23)cc1 was read as G9a inh 10%[0.501 µM].
`O=C(CC(NCCc1ccccc1)C(=O)O)Nc1ccc(O)cc1` (stereo not given) gave BAZ2B inh inconclusive and G9a inh 22µM*.
For CCc1cccc(-n2nnc(-c3nsc(NC(=O)c4cccc(OC)c4)n3)c2C)c1 the results were JMJD2A Tudor inh -6%, HP1b chromo inh 21%, BAZ2B inh -1% and G9a inh 0%[59 µM].
COc1ccc(-c2nc3scc(CCNS(=O)(=O)c4c(C)cc(C)cc4C)n3n2)cc1OC was read as JMJD2A Tudor inh -11%, HP1b chromo inh 37%, BAZ2B inh -21% and G9a inh -3%[59 µM].
